M1 ag: agonists of human M1 muscarinic receptor; AID 588814; CHO-K1 hM1, Fluo-8 calcium fluorescence, agonist mode; 0% DMSO, 100% acetylcholine EC100; P11229; activation, % at 3 µM; 360,000 compounds, 0.33% hits;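 active = activation above the run's mean compound activation plus 3 SD, cut at about 16% in these data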;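 also: peak over basal fluorescence ratio within a 140 s kinetic read after compound addition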
Target sequence (P11229 whole entry, looked up): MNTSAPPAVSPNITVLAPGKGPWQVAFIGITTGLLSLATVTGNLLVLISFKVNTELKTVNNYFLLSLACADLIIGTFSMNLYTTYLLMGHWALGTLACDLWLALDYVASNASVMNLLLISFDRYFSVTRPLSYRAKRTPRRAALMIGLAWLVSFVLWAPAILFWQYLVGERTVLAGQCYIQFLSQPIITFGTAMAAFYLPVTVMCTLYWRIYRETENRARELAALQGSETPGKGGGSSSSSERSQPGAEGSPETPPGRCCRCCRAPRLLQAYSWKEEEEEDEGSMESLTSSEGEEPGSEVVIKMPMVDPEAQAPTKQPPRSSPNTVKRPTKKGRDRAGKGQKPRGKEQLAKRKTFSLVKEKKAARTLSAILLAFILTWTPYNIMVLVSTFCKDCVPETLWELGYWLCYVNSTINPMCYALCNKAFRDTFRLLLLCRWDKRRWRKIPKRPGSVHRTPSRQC
M1 PAM parental: M1 PAM counterscreen hit in parental CHO-K1 cells. ATP EC20, Fluo-8 calcium fluorescence; 0% at ATP EC20, 100% at ATP max. activation, % at 3 µM. 360,000 compounds, 0.02% hits. AID 602247;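 active = activation above the run cutoff, the mean activation of all test compounds plus 3 SD, cut at about 40% in these data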;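 also: peak over basal fluorescence ratio in a 140 s read after ATP addition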
CHO-K1 Ca antag: counter-screen for M1 antagonists: effect in parental CHO-K1 cells; ATP-induced calcium, Fluo-8 fluorescence; inhibition, % at 3 µM; 360,000 compounds, 0.6% hits; AID 602250;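 active = inhibition above a per-plate cutoff, the plate's mean sample inhibition plus 3 SD, cut at about 24% in these data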;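 also: 0% = DMSO plus EC80 ATP and 100% = DMSO alone without ATP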
CHRM1 antagonist: antagonists of human M1 muscarinic receptor | 360,000 compounds, 1.3% hits | CHO-K1 hM1, Fluo-8 calcium fluorescence, ACh EC80 antagonist | P11229 | AID 588852 | inhibition, % at 3 µM;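 active = percent inhibition above its own plate's cutoff, namely the mean of that plate's compound wells plus 3 SD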;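 also: peak over basal fluorescence ratio during 140 s after agonist addition; 0% = ACh EC80 plus DMSO and 100% = DMSO alone without agonist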
M1 ag parental: M1 agonist counterscreen hit in parental CHO-K1 cells; Fluo-8 calcium fluorescence; scaled to maximal ATP response, vehicle zero; activation, % at 3 µM; 360,000 compounds, 0.48% hits; AID 602248; in the data active = activation above about 15%;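 also: untransfected CHO-K1 host cells lacking M1 receptor as counterscreen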
M1 PAM: human CHRM1 positive allosteric modulation; P11229; CHO-K1 hM1, Fluo-8 calcium fluorescence, ACh EC20; 0% = ACh EC20, 100% = maximal ACh; activation, % at 3 µM; 360,000 compounds, 0.088% hits; AID 588819; in the data active = activation above about 19%, passing the limit was not always enough
Numbers without * were called inactive. This is a sample that favours compounds with a hit; in the whole collection about 2.3% have one here.

SMILES	M1 ag	M1 PAM parental	CHO-K1 Ca antag	CHRM1 antagonist	M1 ag parental	M1 PAM
CC(C#N)(CCc1ccccn1)CCc1ccccn1	-7	10	-9	-8	1	8
CCN(CC(=O)Nc1ccc2c(c1)OCCO2)C(=O)/C=C/c1cccc(OC)c1OC	17*	20	-11	-20	6	27*
Cn1c(=O)c(C(=O)CN2CC(=O)Nc3ccccc32)c(N)n(Cc2ccccc2)c1=O	-5	11	-10	-6	9	2
COc1cccc(CN2CCC2(C)C(=O)Nc2cccc(Oc3ccccc3)c2)c1F (stereo unspecified)	-3	-11	12	11	0	-5
Nc1ccc(N2CCN(c3cccc(Cl)c3)CC2)cc1	-11	24	-5	-6	3	-1
NC(=O)c1cc2ccc(O)cc2oc1=Nc1ccccc1	9	-8	24*	-20	2	5
C[N+]1(C2CCC3CCCC2C3O)CCCC1 (stereo unspecified)	1	14	-17	-11	0	4
Cc1cccc(OCC(=O)OCC(=O)Nc2sccc2C(N)=O)c1	4	-17	8	24	20*	-13
Clc1ccc(-c2noc(CN3CCCC3)n2)cc1	-4	25	-10	-3	1	-3
O=C1NC(=O)C2(N1)C(=O)c1cccc3cccc2c13 (stereo unspecified)	49*	1	20	6	100*	-9
CCOc1ccccc1C1C2C(=O)N(c3ccccc3)C(=O)C2ON1c1ccccc1 (stereo unspecified)	-4	10	7	28*	3	-12
O=C(O)c1ccc(NS(=O)(=O)c2ccc3c(c2)C(=O)c2ccccc2C3=O)cc1	-3	-18	25*	0	-1	-3
COc1ccc(CCC(C)N2CCC(Oc3ccc(C(=O)N4CCCC4)cc3)CC2)cc1 (stereo unspecified)	-6	-4	-8	67*	2	-21
C[N+]1(C)CCC(=C2c3ccccc3CC(=O)c3sccc32)CC1	-6	-8	16	95*	0	-26
CCOC(=O)N1CCN(c2ncnc3c2[nH]c2ccc(OC)cc23)CC1	2	-2	4	4	1	9
Cc1cc(C(=O)CSc2cccc[n+]2[O-])c(C)n1-c1ccc(OC(F)F)cc1	0	17	-8	-7	13	2
Cc1cc2nc3n(c2cc1C)CCCN3	-11	-13	9	34*	0	-23
COc1ccc(-c2cc(-c3ccccc3O)[nH]n2)cc1OC	-3	-9	25*	31*	0	-8
OC(COc1ccccc1)CN1CCN(C(c2ccccc2)c2ccccc2)CC1 (stereo unspecified)	-9	4	2	23	-1	-24
CC(=O)Nc1ccc(NC(=O)CN(C)CC(=O)Nc2ccccc2Br)cc1	-4	-19	11	38*	5	-14
CCCc1cc(=O)n2[nH]c(NC(=O)c3ccco3)nc2n1	-3	-2	-9	-10	0	7
CCOC(=O)C1CCCN(CCC(=O)Nc2ccccc2)C1 (stereo unspecified)	8	19	-5	4	0	-5
CCOC(=O)N1CCC(NC(=O)C2CCCN(S(=O)(=O)c3cccnc3)C2)CC1 (stereo unspecified)	-2	-7	42*	-8	0	3
C=C(C)COc1ccc(-c2ncnc(C(F)(F)F)c2-c2ccccc2)c(O)c1	-11	14	-2	37*	4	-26
Cc1onc(-c2ccccc2)c1C(=O)NC(=S)NNC(=O)c1ccccc1O	74*	-13	13	16	77*	-21
SMILES	M1 ag	M1 PAM parental	CHO-K1 Ca antag	CHRM1 antagonist	M1 ag parental	M1 PAM
O=C(C[n+]1ccccc1)c1ccc(-c2ccccc2)cc1	-8	-14	-4	40*	0	-19
COc1ccc(-c2csc(NC(=O)C3CCN(c4ncnc5sc(C)c(C)c45)CC3)n2)cc1OC	-3	-18	21	46*	2	-12
C[C@H](NC(=O)c1nc[nH]c1C(=O)NCCCCCNC(=O)OC(C)(C)C)C(=O)OCc1ccccc1	-1	-19	11	45*	9	-28
CN(Cc1nccn1C)C(=O)c1ccc2nc(Cc3ccccc3F)oc2c1	-6	6	-12	48*	1	-22
O=C(COC(=O)c1ccccc1)c1ccc(S(=O)(=O)N2CCCCC2)cc1	-2	-3	-2	15	4	-6
CC(=O)Oc1ccc2c(c1)Oc1cc(OC(C)=O)ccc1C21OC(=O)c2ccccc21	974*	-12	101*	102*	824*	-29
C/C=C(\C)C(=O)OC1[C@H](OC(C)=O)C2(CO)C(CC1(C)C)C1=CCC3C4(C)CCC(O[C@@H]5O[C@H](C(=O)O)[C@@H](O[C@@H]6O[C@H](CO)[C@@H](O)[C@H](O)[C@H]6O)[C@H](O)[C@H]5O[C@H]5O[C@H](CO)[C@@H](O)[C@H](O)[C@H]5O)[C@](C)(CO)C4CCC3(C)[C@]1(C)C[C@H]2O (stereo partly specified)	93*	-19	102*	104*	98*	-37
CCN(CC)C(=O)c1ccc2nc([C@H]3C[C@H](O)[C@@H](CO)O3)[nH]c2c1	-2	19	-5	-18	0	11
CCOC(=O)C1CCCN(C(=O)Nc2cccc(Cl)c2)C1 (stereo unspecified)	55*	24	-12	20	1	-24
S=C(NCc1ccco1)N1CCN(C(c2ccccc2)c2ccccc2)CC1	-8	6	3	18*	0	-18
Oc1ccc(Cl)cc1C1=NNC(c2cccs2)C1 (stereo unspecified)	-1	10	1	0	1	0
CC(=O)Nc1cccc(NC(=O)CSc2ncc(-c3ccc(Cl)cc3)n2Cc2ccco2)c1	6	1	12	26*	8	-19
O=C(NC1CCN(Cc2ccccc2)CC1)C1CCN(c2nnc(-n3cccc3)s2)CC1	-14	4	-1	51*	0	-19
O=C(Nc1ccccc1)Nc1ccc(Br)c(Cl)c1	0	3	27*	28	13	-13
Cc1noc(C)c1C(=O)N1CCC1(C)C(=O)NS(=O)(=O)Cc1cccc(Cl)c1 (stereo unspecified)	-1	-7	7	-15	0	6
Cc1ccc([N+](=O)[O-])cc1S(=O)(=O)Nc1ccc(C(=O)NCC2CCCO2)cc1 (stereo unspecified)	-3	7	-9	-5	0	5
CCOc1ccc(C2C(C#N)=C(N)SC(N)=C2C#N)c(OCC)c1	18*	13	-8	3	7	-3
O=C(c1cc(COc2ccc(F)cc2Cl)on1)N1CC[C@@H]2CCCC[C@H]2C1	-3	1	-3	0	0	1

Screens deposited in PubChem by The Scripps Research Institute Molecular Screening Center.
